Measurements published in PubChem BioAssay (EPA / NIEHS).
The source made the active and inactive calls. Rule for the calls: active = hit-call score of the fitted dose curve at least 0.9, where 1 is the maximum; inactive = score below 0.9.

Assay: ATG_MRE_CIS: Attagene CIS-FACTORIAL HepG2 Assay for human Metal Responsive Element (MRE) (AID 2282954)
Conditions: HepG2 MRE cis-reporter transcription, Attagene multiplex; actives raise or lower the signal
Method: ATG_CIS is a cell-based, multiplexed-readout assay that uses HepG2, a human liver cell line, with measurements taken at 24 hours after chemical dosing in a 24-well plate.ATG_MRE_CIS is one of 52 assay component(s) measured or calculated from the ATG_CIS assay. It is designed to make measurements of mRNA induction, a form of inducible reporter, as detected with fluorescence intensity signals by Reverse transcription polymerase chain reaction (RT-PCR) and Capillary electrophoresis technology.Data from the assay component ATG_MRE_CIS was analyzed into 1 assay endpoint. This assay endpoint, ATG_MRE_CIS, was analyzed with bidirectional fitting relative to DMSO as the negative control and baseline of activity. Using a type of inducible reporter, measures of mRNA for gain or loss-of-signal activity can be used to understand the reporter gene at the transcription factor-level as they relate to the gene MTF1. Furthermore, this assay endpoint can be referred to as a primary readout, because this assay has produced multiple assay endpoints where this one serves a reporter gene function. To generalize the intended target to other relatable targets, this assay endpoint is annotated to the dna binding intended target family, where the subfamily is zinc finger.
Human liver HepG2 cells are transiently transfected with multiple reporter transcription units (MRTUs) in 6-well plates using FuGene 6 reagent (Roche; 3 ml FuGene/1 mg DNA). The MRTU constructs are regulated by a cis-regulating element (promoter). […] A major difference between the CIS and TRANS system is that in CIS activities of endogenous TFs are measured, whereas the TRANS assay evaluates changes in activities of exogenous, chimeric NR-Gal4 proteins. […] At the end of 24 hour incubation, total RNA was isolated using TriZol reagent (Invitrogen). The isolated RNA is then reverse-transcribed using oligo(dT) primer and Mo-MLV reverse transcriptase (Invitrogen) with DNAse I (Ambion) treatment for 30 min. The one-tenth of the produced cDNA was amplified by PCR using Taq DNA polymerase (Invitrogen) and two reporter sequence-specific primers. The PCR products were fluorescently labeled by primer extension with 6-arboxyfluorescein (6-FAM) 5'-labeled reporter sequence-specific primer (2 min at 95 C, 20 s at 68 C and 10 min at 72 C) and these products were digested with 5U of HpaI (New England Biolabs) for 2h at 37 C. The fragments were purified using Qiaquick PCR columns (Qiagen), analyzed on an ABI 3130xL genetic analyzer (Applied Biosystems) with peak positions identified by using a set of X-rhodamine (ROX)-labeled MapMarker1000 molecular weight standards (BioVentures). The raw capillary electrophoresis data was processed using Attagraph software (Attagene).

Question: For `O=C1C=CC(=O)C=C1`, which outcome is on record?
Answer: The outcome was “inactive”.

Question: Which outcome does the source give for `COc1cc(OC)c(OC)cc1C=O` here?
Answer: The outcome was “inactive”.

Question: With `CC=Cc1ccc2c(c1)OCO2` as the compound, how does the outcome read?
Answer: The outcome was “inactive”.

Question: For `CC1OC(C)OC(C)O1` (stereo not given), which outcome is on record?
Answer: Its outcome is “inactive”.

Question: For `CC1(C)[C@H](C(=O)O[C@H](C#N)c2cccc(Oc3ccccc3)c2)[C@@H]1C=C(Br)Br`, which outcome is on record?
Answer: The outcome was “inactive”.

Question: With `N#Cc1cccc(C#N)c1` as the compound, how does the outcome read?
Answer: The outcome was “inactive”.

Question: Which outcome does the source give for `O=c1c2ccccc2c(=O)c2c1cc(Cl)c1[nH]c3c([nH]c12)c(Cl)cc1c(=O)c2ccccc2c(=O)c13` here?
Answer: Its outcome is “inactive”.

Question: For `CCCCCc1cc(O)cc(O)c1`, which AC50 is on record?
Answer: The AC50 was 100 µM (active).

Question: With `C=C(Cl)CCl` as the compound, how does the outcome read?
Answer: The outcome was “inactive”.

Question: For `Cc1ncc(C[n+]2csc(CCO)c2C)c(N)n1`, which outcome is on record?
Answer: Its outcome is “inactive”.

Question: With `CC(C)COP(=O)(OCC(C)C)OCC(C)C` as the compound, how does the outcome read?
Answer: The outcome was “inactive”.

Question: For `O=C(O)CCl`, which outcome is on record?
Answer: The outcome was “inactive”.

Question: With `Nc1ccccc1` as the compound, how does the outcome read?
Answer: Its outcome is “inactive”.

Question: Which outcome does the source give for `O=c1[nH]c(Cl)c(Cl)cc1Cl` here?
Answer: Its outcome is “inactive”.

Question: For `CC1(C)CC(=O)CC(C)(C)N1[O]`, which outcome is on record?
Answer: Its outcome is “inactive”.

Question: For `CCCOC(=O)c1ccccc1C(=O)OCCC`, which outcome is on record?
Answer: The outcome was “inactive”.

Question: For `N#CCNCC#N`, which outcome is on record?
Answer: The outcome was “inactive”.

Question: Which outcome does the source give for `CC(C)C#N` here?
Answer: The outcome was “inactive”.

Question: With `O=C(NC(=O)c1c(F)cccc1F)Nc1ccc(Oc2ccc(C(F)(F)F)cc2Cl)cc1F` as the compound, how does the outcome read?
Answer: Its outcome is “inactive”.

Question: With `Oc1ccc(Cl)cc1` as the compound, how does the outcome read?
Answer: Its outcome is “inactive”.

Question: For `O=C1Nc2ccc(Cl)cc2C(c2ccccc2)=NC1O` (stereo not given), which outcome is on record?
Answer: Its outcome is “inactive”.

Question: For `[CH3][Sn]([Cl])([Cl])[Cl]`, which outcome is on record?
Answer: Its outcome is “inactive”.

Question: For `Cc1cc(C)c(C2=C(OC(=O)CC(C)(C)C)C3(CCCC3)OC2=O)c(C)c1`, which AC50 is on record?
Answer: Its AC50 is 76 µM (active).

Question: For `CC1(C)C(=O)NC(=O)NC1=O`, which outcome is on record?
Answer: The outcome was “inactive”.

Question: Which outcome does the source give for `COC(=O)COc1ccc(Cl)cc1Cl` here?
Answer: Its outcome is “inactive”.

Question: With `CCC(=O)c1ccc(Cl)cc1` as the compound, how does the outcome read?
Answer: The outcome was “inactive”.

Question: Which outcome does the source give for `CCC1CCC(=O)O1` (stereo not given) here?
Answer: The outcome was “inactive”.

Question: With `CC(C)(O)C#N` as the compound, how does the outcome read?
Answer: The outcome was “inactive”.

Question: With `Nc1ccccc1C(=O)OCCc1ccccc1` as the compound, how does the AC50 read?
Answer: The AC50 was 33.4 µM (active).

Question: With `Cc1ccc(C)c2ccccc12` as the compound, how does the outcome read?
Answer: Its outcome is “inactive”.

Question: Which outcome does the source give for `C[N+](C)(C)CC(=O)[O-]` here?
Answer: The outcome was “inactive”.

Question: For `COc1cc(OC)nc(Oc2cccc(Oc3nc(OC)cc(OC)n3)c2C(=O)O)n1`, which outcome is on record?
Answer: Its outcome is “inactive”.

Question: Which outcome does the source give for `O=[N+]([O-])O` here?
Answer: Its outcome is “inactive”.

Question: For `C=CCc1ccc(OC(=O)Cc2ccccc2)c(OC)c1`, which outcome is on record?
Answer: Its outcome is “inactive”.

Question: For `CC1CCCC1.[C-]#[O+].[C-]#[O+].[C-]#[O+].[Mn]`, which outcome is on record?
Answer: The outcome was “inactive”.

Question: Which AC50 does the source give for `C[C@]12CC[C@H]3[C@@H](CC[C@@]45O[C@@H]4C(O)=C(C#N)C[C@]35C)[C@@H]1CC[C@@H]2O` here?
Answer: Its AC50 is 62.1 µM (active).

Question: With `CCOP(=O)(OCC)Oc1ccc([N+](=O)[O-])cc1` as the compound, how does the outcome read?
Answer: The outcome was “inactive”.

Question: For `COC(=O)c1ccccc1S(=O)(=O)NC(=O)Nc1nc(C)cc(C)n1`, which outcome is on record?
Answer: Its outcome is “inactive”.

Question: With `S=c1[nH]c2ccccc2[nH]1` as the compound, how does the outcome read?
Answer: The outcome was “inactive”.

Question: Which outcome does the source give for `Oc1cc(Cl)ccc1Cl` here?
Answer: The outcome was “inactive”.
